Measured values as given in PubChem BioAssay.
Values joined by “and” are separate entries in the source; they are usually repeats but may differ in a detail not shown here. Identical values can stand only once. Active and inactive are the calls of the source.

How the values were obtained:
[1] = test system: Plasmodium falciparum Sir2 (PF13_0152, Sir2A); test: pfSir2 binders on small-molecule microarrays, primary screen, biochemical, small-molecule microarray, 635 nm fluorescence (AID 1098); conditions: small-molecule microarray binding, fluorescence 635 nm; higher = more signal;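 further: score merges spot fluorescence intensity with its signal-to-noise ratio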
[2] = small-molecule microarray binders of probe aDKK1, primary screen, biochemical, biotinylated probe, 635/667 nm fluorescence (AID 1099); conditions: higher = more signal;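 further: score merges 667nm spot fluorescence with signal to noise across triplicate slides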
[3] = small-molecule microarray binders of probe aCHRDL2, primary screen, biochemical, biotinylated probe, 635/667 nm fluorescence (AID 1100); conditions: higher = more signal
[4] = splicing luciferase reporter signal modulators, primary screen, spliceosome inhibition project, cell-based, HEK293, splice +/- reporter (AID 1101); conditions: luminescence, 24 h, higher = more signal, called active from +8 up or from −8 down;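 further: HEK293 cells carrying a splicing-competent luciferase reporter gene; test concentration not given here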
[5] = molecular target: Fibroblast growth factor 10 (Homo sapiens) (UniProt O15520); test: FGF10 binders on small-molecule microarrays, primary screen, biochemical, small-molecule microarray, 635 nm fluorescence (AID 1102); conditions: FGF10 binding, fluorescence 635 nm, higher = more signal
[6] = test system: glycogen synthase kinase-3 (GSK3A per assay name; protocol says GSK3B); test: GSK3 binders on small-molecule microarrays, primary screen, biochemical, small-molecule microarray, 635 nm fluorescence, GSK3A (AID 1103); conditions: small-molecule microarray binding, fluorescence 635 nm; higher = more signal; further: the record names both GSK3A and GSK3B
[7] = molecular target: Epidermal growth factor receptor (Homo sapiens) (UniProt P00533); test: EGFR binders on small-molecule microarrays, primary screen, biochemical, small-molecule microarray, 635 nm fluorescence (AID 1104); conditions: EGFR binding, higher = more signal;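 further: score merges 667 nm emission intensity with spot signal to noise over triplicate slides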
[8] = molecular target: Follistatin-related protein 3 (Homo sapiens) (UniProt O95633); test: FSTL3 binders on small-molecule microarrays, primary screen, biochemical, small-molecule microarray, 635 nm fluorescence (AID 1105); conditions: FSTL3 binding, higher = more signal;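 further: score merges emission near 667 nm and signal to noise per printed spot across three slides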
[9] = molecular target: Dickkopf-related protein 1 (Homo sapiens) (UniProt O94907); test: DKK1 binders on small-molecule microarrays, primary screen, biochemical, small-molecule microarray, 635 nm fluorescence scan (AID 1106); conditions: DKK1 binding, higher = more signal;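 further: score merges emission near 667 nm with signal to noise over three replicate slides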
[10] = test system: Inhibin beta A chain (activin A); test: INHBA (activin A) binders on microarrays, primary screen, biochemical, small-molecule microarray, 635 nm fluorescence scan (AID 1107); conditions: small-molecule microarray binding, higher = more signal;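 further: mouse activin A protein probed at 4.33 µg/mL on printed slides; score merges bound-protein fluorescence near 667 nm with spot signal-to-noise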
[11] = test system: Human papillomavirus type 1a protein E7 (residues 44-93); test: HPV1a E7 fragment binders on microarrays, primary screen, biochemical, small-molecule microarray, residues 44-93, 635 nm fluorescence (AID 1108); conditions: small-molecule microarray binding, fluorescence 635 nm; higher = more signal;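 further: E7 fragment applied at 1 µg/mL in TBST for 1 h at 4 C; score combines spot fluorescence with its signal to noise ratio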
[12] = modulators of HCV replicon luciferase signal, primary screen, HCV replication inhibitor project, Huh7 cells, luciferase reporter (AID 1109); conditions: 48 h, higher = more signal;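 further: huh7 hepatoma cells harbouring a luciferase neomycin HCV replicon reporter; luciferase luminescence as measure of HCV replicon replication; test concentration not given here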
[13] = molecular target: Left-right determination factor 2 (Homo sapiens) (UniProt O00292); test: LEFTY2 binders on small-molecule microarrays, primary screen, biochemical, small-molecule microarray, 635 nm fluorescence scan (AID 1110); conditions: LEFTY2 binding, higher = more signal
[14] = molecular target: Calmodulin-1 (Homo sapiens) (UniProt P0DP23); test: CALM1 binders on microarrays, EGTA buffer, profiling panel, biochemical, small-molecule microarray, Cy5-labelled CALM1 (AID 1111); conditions: Cy5-CALM1 binding fluorescence, higher = more signal;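 further: labelled calmodulin applied in Tris saline Tween buffer holding calcium plus EGTA and DTT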
[15] = molecular target: Calmodulin-1 (Homo sapiens) (UniProt P0DP23); test: calcium-bound CALM1 binders on microarrays, profiling panel, artefact control for SMM control-protein annotation, biochemical, small-molecule microarray, Cy5-labelled CALM1, plus calcium (AID 1112); conditions: Cy5-CALM1 binding fluorescence, higher = more signal;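 further: score merges spot fluorescence with signal to noise from triplicate slides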
[16] = small-molecule microarray binders of probe aWnt5a, primary screen, biochemical, biotinylated probe, 635/667 nm fluorescence (AID 1113); conditions: higher = more signal;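 further: score merges 667 nm fluorescence intensity with signal-to-noise per printed feature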
[17] = small-molecule microarray binders of probe aShh, primary screen, biochemical, biotinylated probe, 635/667 nm fluorescence (AID 1114); conditions: higher = more signal;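 further: probe is biotin-labelled aShh protein from a stem cell growth factor screen; measures binding of labelled protein to compounds printed on the slide; score merges feature fluorescence at 667 nm with signal-to-noise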
[18] = small-molecule microarray binders of probe aNog, primary screen, biochemical, biotinylated probe, 635/667 nm fluorescence (AID 1115); conditions: higher = more signal;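 further: probe is biotinylated aNog protein used at 0.15 µg/mL for 1 h at 4 C; z-score combines 667 nm fluorescence of each spot with its signal to noise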
[19] = molecular target: Torsin-1A-interacting protein 1 (Homo sapiens) (UniProt Q5JTV8); test: LAP1 binders from COS7 cell lysate, primary screen, small-molecule microarray, 635/667 nm fluorescence (AID 1116); conditions: COS7-hLAP1 lysate binding, 635 nm fluorescence, higher = more signal
[20] = molecular target: Alpha-bungarotoxin (Bungarus multicinctus) (UniProt P60615); test: alpha-bungarotoxin binders on microarray, profiling panel, artefact control for SMM control protein annotation, biochemical, small-molecule microarray, Alexa647 label, 635/667 nm fluorescence (AID 1117); conditions: alpha-BTX-A647 binding fluorescence, higher = more signal
Sequence of Alpha-bungarotoxin (Bungarus multicinctus) (P60615 whole entry, looked up): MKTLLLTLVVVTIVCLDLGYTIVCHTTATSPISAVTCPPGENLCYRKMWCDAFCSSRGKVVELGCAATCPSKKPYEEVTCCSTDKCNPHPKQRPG

Sequence of Epidermal growth factor receptor (Homo sapiens) (P00533 whole entry, looked up): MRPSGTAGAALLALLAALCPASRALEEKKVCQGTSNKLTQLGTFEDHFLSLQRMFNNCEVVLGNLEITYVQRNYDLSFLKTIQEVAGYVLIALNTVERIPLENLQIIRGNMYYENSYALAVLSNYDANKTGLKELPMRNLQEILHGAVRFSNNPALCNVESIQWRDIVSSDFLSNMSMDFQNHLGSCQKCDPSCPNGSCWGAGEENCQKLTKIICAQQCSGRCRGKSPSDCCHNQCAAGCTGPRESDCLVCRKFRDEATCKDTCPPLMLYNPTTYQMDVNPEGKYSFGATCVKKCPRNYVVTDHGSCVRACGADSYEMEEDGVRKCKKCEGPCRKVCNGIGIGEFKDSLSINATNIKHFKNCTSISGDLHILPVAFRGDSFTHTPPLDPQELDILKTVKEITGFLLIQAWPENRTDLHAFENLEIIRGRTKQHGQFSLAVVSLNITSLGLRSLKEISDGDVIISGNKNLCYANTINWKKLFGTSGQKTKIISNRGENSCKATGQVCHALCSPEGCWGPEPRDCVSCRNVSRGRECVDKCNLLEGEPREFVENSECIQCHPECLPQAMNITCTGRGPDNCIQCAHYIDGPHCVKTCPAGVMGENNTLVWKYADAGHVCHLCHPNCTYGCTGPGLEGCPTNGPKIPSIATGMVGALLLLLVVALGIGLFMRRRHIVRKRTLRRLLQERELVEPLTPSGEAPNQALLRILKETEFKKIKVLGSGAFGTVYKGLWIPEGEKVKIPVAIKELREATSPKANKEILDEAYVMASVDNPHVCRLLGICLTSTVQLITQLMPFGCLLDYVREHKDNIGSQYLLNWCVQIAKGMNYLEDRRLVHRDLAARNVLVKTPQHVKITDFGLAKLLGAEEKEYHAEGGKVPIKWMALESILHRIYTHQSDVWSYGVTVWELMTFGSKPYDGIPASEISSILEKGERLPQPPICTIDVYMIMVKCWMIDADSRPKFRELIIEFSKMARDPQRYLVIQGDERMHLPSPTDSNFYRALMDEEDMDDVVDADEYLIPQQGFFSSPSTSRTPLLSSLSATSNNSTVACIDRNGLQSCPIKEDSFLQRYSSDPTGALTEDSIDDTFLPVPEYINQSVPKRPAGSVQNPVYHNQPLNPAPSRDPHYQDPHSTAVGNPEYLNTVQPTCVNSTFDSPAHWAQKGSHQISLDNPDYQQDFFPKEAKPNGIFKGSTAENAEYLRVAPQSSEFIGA
Sequence of Fibroblast growth factor 10 (Homo sapiens) (O15520 whole entry, looked up): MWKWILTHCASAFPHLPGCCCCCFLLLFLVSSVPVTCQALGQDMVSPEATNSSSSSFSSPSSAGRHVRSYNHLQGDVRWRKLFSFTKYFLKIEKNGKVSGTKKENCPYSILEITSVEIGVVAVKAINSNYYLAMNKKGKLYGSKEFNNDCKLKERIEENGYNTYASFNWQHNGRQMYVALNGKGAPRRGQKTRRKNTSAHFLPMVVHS
Sequence of Dickkopf-related protein 1 (Homo sapiens) (O94907 whole entry, looked up): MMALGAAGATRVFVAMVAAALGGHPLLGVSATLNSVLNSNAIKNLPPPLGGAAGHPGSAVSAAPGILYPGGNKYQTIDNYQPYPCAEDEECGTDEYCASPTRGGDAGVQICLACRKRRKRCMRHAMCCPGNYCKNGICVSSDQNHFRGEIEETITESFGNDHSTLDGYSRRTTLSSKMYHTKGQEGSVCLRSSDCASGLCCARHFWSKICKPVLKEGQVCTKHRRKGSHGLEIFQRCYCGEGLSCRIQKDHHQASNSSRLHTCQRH
Sequence of Left-right determination factor 2 (Homo sapiens) (O00292 whole entry, looked up): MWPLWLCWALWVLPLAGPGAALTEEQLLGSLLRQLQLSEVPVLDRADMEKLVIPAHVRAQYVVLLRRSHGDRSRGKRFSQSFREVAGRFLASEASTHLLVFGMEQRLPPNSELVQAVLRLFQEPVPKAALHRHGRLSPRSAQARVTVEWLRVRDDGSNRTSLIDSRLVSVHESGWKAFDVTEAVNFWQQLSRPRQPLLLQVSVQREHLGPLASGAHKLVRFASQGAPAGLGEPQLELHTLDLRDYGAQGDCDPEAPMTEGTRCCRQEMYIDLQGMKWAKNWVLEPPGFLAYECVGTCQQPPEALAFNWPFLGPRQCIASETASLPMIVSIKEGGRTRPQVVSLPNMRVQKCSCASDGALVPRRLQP
Sequence of Torsin-1A-interacting protein 1 (Homo sapiens) (Q5JTV8 whole entry, looked up): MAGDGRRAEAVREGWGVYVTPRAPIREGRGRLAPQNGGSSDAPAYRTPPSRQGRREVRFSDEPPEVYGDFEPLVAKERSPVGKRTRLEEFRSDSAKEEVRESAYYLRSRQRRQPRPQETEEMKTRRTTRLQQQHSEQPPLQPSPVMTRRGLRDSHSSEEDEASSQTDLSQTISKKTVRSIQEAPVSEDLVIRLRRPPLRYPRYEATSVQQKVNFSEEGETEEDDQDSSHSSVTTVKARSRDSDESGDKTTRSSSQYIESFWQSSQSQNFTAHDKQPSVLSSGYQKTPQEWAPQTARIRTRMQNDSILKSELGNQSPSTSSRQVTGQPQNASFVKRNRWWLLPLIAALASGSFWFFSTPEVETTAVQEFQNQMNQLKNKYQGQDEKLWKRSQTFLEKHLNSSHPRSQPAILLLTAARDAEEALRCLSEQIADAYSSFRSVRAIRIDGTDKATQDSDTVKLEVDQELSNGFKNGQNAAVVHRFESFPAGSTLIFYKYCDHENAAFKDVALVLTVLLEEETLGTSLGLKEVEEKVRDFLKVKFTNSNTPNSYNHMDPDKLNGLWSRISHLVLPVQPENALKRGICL
Sequence of Follistatin-related protein 3 (Homo sapiens) (O95633 whole entry, looked up): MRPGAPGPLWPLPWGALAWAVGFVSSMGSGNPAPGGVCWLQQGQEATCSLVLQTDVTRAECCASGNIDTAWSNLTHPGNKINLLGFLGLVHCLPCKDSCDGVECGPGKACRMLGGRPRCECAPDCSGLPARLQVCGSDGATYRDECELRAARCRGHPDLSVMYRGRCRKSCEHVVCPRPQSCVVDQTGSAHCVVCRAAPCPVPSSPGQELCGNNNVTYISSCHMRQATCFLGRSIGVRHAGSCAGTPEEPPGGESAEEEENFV

Row | Compound | composite z-score [1] | composite z-score [2] | composite z-score [3] | z-score [4] | composite z-score [5] | composite z-score [6] | composite z-score [7] | composite z-score [8] | composite z-score [9] | composite z-score [10] | composite z-score [11] | z-score [12] | composite z-score [13] | composite z-score [14] | composite z-score [15] | composite z-score [16] | composite z-score [17] | composite z-score [18] | composite z-score [19] | composite z-score [20]
1 | C=CCN(Cc1ccccc1)C(=O)C(c1cccs1)N(C(=O)/C=C\C(=O)O)c1c(Cl)cccc1CO (stereo not given) | -1.01 and -1.02 | -0.833 and 0.0042 | 0.898 and 0.996 | 0.395 (inactive) and -0.0385 (inactive) | -1.96 and -1.73 | -1.09 and -1.76 | -1.63 and -1.36 | -1.27 and -2.07 | -2.01 and -2.62 | -3.32 and -2.86 | -1.63 and -2.43 | -0.68 and -0.803 | -0.682 and -3.86 | -0.374 and -0.222 | 0.58 and 0.911 | -0.12 and -0.298 | -0.212 and -0.366 | -0.153 and 0.103 | -1.51 and -0.936 | -0.974 and -2.03
2 | COC(=O)C1=C(C)N(Cc2ccccc2)[C@]23O[C@](C(=O)OC)(C(=O)N2[C@@H]1c1ccccc1)[C@@H](c1ccccc1)[C@@H]3C(=O)c1ccccc1 | -0.104 and 0.177 | 0.107 and 0.263 | -0.0791 and -0.347 | -1.55 (inactive) and -0.5 (inactive) | 0.0494 and 0.417 | 0.338 and -0.145 | 0.0596 and 0.511 | 0.208 and 0.524 | 0.217 and 0.967 | -0.431 and 1.21 | 0.189 and -0.932 | 0.989 and 0.471 | 0.494 and 0.9 | 1.43 and -1.06 | 0.589 and -0.256 | -0.0417 and -0.137 | -0.276 and -0.16 | -0.0315 and -0.226 | 0.296 and -0.228 | 0.932 and -0.0514
3 | COc1ccc(O[C@H]2C=C[C@@H](c3ccccc3)O[C@@H]2COC(=O)CCC(C)=NO[C@H](C)c2cn([C@H](CO)Cc3ccccc3)nn2)cc1 | 0.366 and 0.205 | 0.416 and -0.0879 | -0.305 and -0.291 | -0.643 (inactive) and -1.07 (inactive) | -0.0593 and 0.263 | -0.018 and 0.173 | 0.188 and 0.353 | 0.73 and 0.397 | 1.12 and 1.39 | 0.164 and 0.485 | -0.0009 and -0.0146 | -1.99 and -2.59 | 0.195 and 0.439 | -0.223 and -0.233 | -0.232 and -0.239 | -0.132 and 0.205 | -0.0553 and -0.129 | -0.0827 and 0.96 | 0.14 and 0.392 | 0.211 and 0.231
4 | C=CCN(C(=O)C(c1cccs1)N(C(=O)/C=C\C(=O)O)c1c(Cl)cccc1CO)c1ccc(OC)cc1 (stereo not given) | 1.67 and 0.504 | 0.218 and 1.01 | 1.24 and 1.27 | -1.13 (inactive) and -0.482 (inactive) | -1.5 and -1.19 | -0.625 and -0.907 | -2.29 and -1.02 | -2.23 and -1.78 | -4.06 and -2.06 | -0.828 and -0.09 | -0.523 and -0.539 | -0.16 and -0.604 | -2.96 and -1.51 | -0.0794 and -0.107 | 1.06 and 0.804 | -0.285 and -0.096 | -0.0011 and 0.173 | 0.709 and -0.0216 | 1.81 and -0.188 | -1.73 and -0.053
5 | CCOC(=O)[C@H](Cc1ccccc1)NC(=O)CCC1CC(OC(=O)NCc2cccc3ccccc23)CC2(CCCC(COC(=O)NCCCN3CCCC3=O)O2)O1 (stereo not given in full) | 0.513 | -0.104 | -0.517 | -1.09 (inactive) | 0.447 | 0.901 | 0.405 | 0.804 | 0.866 | -0.0698 | 1.28 | -0.963 | 0.752 | 0.394 | -0.267 | -0.2 | -0.279 | -0.17 | 0.403 | 0.552
6 | C=CCN(C(=O)C(c1cccs1)N(C(=O)/C=C\C(=O)O)C(C)(C)CO)c1ccc(OC)cc1 (stereo not given) | 1.39 and -1.69 | -0.117 and -0.0312 | 0.599 and 0.476 | -2.61 (inactive) and -1.39 (inactive) | -0.477 and -0.869 | -0.41 and -0.514 | -0.869 and -2.11 | -1.4 and -1.37 | -0.789 and -0.497 | -1.07 and -0.761 | -0.759 and -0.652 | 0.0435 and 2.82 | -1.77 and -2.47 | 0.459 and -0.933 | 0.891 and 0.235 | -0.0455 and -0.166 | -0.138 and -0.0626 | 0.162 and 0.292 | 0.588 and 1.06 | -2.1 and -1.16
7 | C=CCN(Cc1ccccc1)C(=O)C1N(c2ccc(CCO)cc2)C(=O)C2C(C(=O)O)C3C=CC21O3 (stereo not given) | 0.808 and 1.9 | 0.433 and -0.26 | 1.08 and 1.01 | -0.426 (inactive) and -0.139 (inactive) | -1.98 and -2.13 | -1.13 and -1 | -1.69 and -2.44 | -3.03 and -1.19 | -2.7 and -3.74 | -3.78 and -3.04 | -0.864 and -3.61 | 0.677 and 0.514 | -2.68 and -3.26 | -0.279 and -1.04 | 0.428 and -0.184 | -0.195 and -0.0792 | 0.149 and -0.0035 | -0.152 and 0.784 | -0.958 and -1.58 | -1.48 and 0.899
8 | C[C@@]1([C@@H](NC(=O)Cc2ccccc2)c2ccc(-c3ccccc3)cc2)C[C@H]1C1CCCCC1 | 0.334 and 0.359 and 0.301 | 1.14 and 1.83 and -0.112 | 0.775 and 1.08 and 0.538 | -4.09 (inactive) and -1.68 (inactive) and 0.868 (inactive) | 0.543 and 0.838 and 0.0825 | 0.271 and 0.234 and 0.826 | -0.0372 and 0.289 and -0.265 | -0.008 and -0.172 and 0.156 | -0.193 and -0.286 and -0.719 | 1.3 and 1.08 and 0.556 | 0.208 and 0.778 and 1.16 | -2.39 and -1.33 and -0.271 | -0.109 and -0.069 and 0.118 | 1.7 and 1.95 and 1.63 | 1.26 and 1.28 and 0.753 | 0.631 and 1.04 and 0 | 2.22 and 2.04 and -0.493 | 0.292 and 1.37 and 1.17 | -0.288 and -0.307 and 0.775 | 1 and 0.582 and 1.93
9 | COC(=O)C1=C(C)N(Cc2ccccc2)C2=C3C(=O)N(C)C(=O)[C@@H]3[C@@](O)(C(=O)OC)C(=O)N2[C@@H]1c1ccccc1 | -0.0387 and 0.0245 | 0.0287 and -0.103 | -0.282 and -0.486 | -0.18 (inactive) and -0.675 (inactive) | 0.786 and 0.387 | 0.0745 and 0.608 | 0.533 and 0.834 | 0.285 and 0.502 | 0.103 and 0.211 | 0.476 and 0.292 | -0.517 and 0.0656 | -0.0888 and 1.05 | 0.356 and 0.796 | -0.403 and -0.324 | -0.668 and -0.691 | -0.124 and -0.0735 | -0.0035 and -0.16 | -0.0705 and -0.272 | 0.015 and -0.101 | 0.871 and 0.167
10 | C=CCN1C(=O)[C@]2(O[C@H](CCn3cc(CCO)nn3)[C@@H]([Si](C)(C)c3ccc(OC)cc3)[C@@H]2C)c2cc(N3C(=O)c4cccc5cccc3c45)ccc21 | 0.306 and 1.07 | -0.206 and -0.233 | -0.106 and -0.142 | -4 (inactive) and -3.52 (inactive) | 0.726 and 1.05 | 0.26 and 0.521 | -0.0684 and -0.247 | 0.228 and 0.181 | -0.0095 and -0.0589 | 0.538 and 0.516 | 1.33 and 0.725 | -5.11 and -5.13 | 0.238 and -0.0491 | 0.345 and 0.772 | -0.0218 and 0.227 | -0.0203 and 0.0079 | 0.0048 and 0.14 | -0.136 and -0.0115 | 1.11 and 0.749 | 0.334 and 0.366
11 | C=CCN(C(=O)C1N(c2c(Cl)cccc2CO)C(=O)C2C(C(=O)O)C3C=CC21O3)c1ccc(OC)cc1 (stereo not given) | 1.51 and -0.251 | -0.0248 and -0.257 | 0.804 and 0.73 | -1.1 (inactive) and -0.88 (inactive) | -1.56 and -2.01 | -1.29 and -0.754 | -1.86 and -2.26 | -1.4 and -2.14 | -1.99 and -2.35 | -1.12 and -3.24 | -0.716 and -1.82 | -1.14 and -0.0856 | -2.79 and -1.79 | -0.746 and -0.798 | -0.0974 and 0.407 | -0.355 and -0.242 | -0.487 and -0.336 | -0.218 and -0.24 | -0.809 and -0.822 | -0.64 and -2.45
